# Laboratory results: PubChem BioAssay (EPA / NIEHS)
# Results filed as inconclusive are left out. Calls of active or inactive are those of the source. How the source made its calls: active means hit-call score of the fitted dose curve at least 0.9, where 1 is the maximum; inconclusive means response in the unintended direction; inactive means score below 0.9.
# Target: Estrogen receptor (Homo sapiens) (UniProt P03372)
# Experiment: OT_ER_ERaERa_0480: Odyssey Thera (OT) 8-hour HEK293T Protein-Complementation Assay for Estrogen Receptor-alpha/-alpha Homodimer (AID 2283351);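 further: rise in fluorescence from reassembled reporter fragments on ERα LBD homodimer in nucleus or whole cell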
# Procedure: OT_ER_ERaERa_0480 is a cell-based assay that uses HEK293T, a human kidney cell line, with measurements taken at 8 hours after chemical dosing in a 384-well plate.OT_ER_ERaERa_0480 is one of one assay component(s) measured or calculated from the OT_ER_ERaERa_0480 assay. It is designed to make measurements of protein fragment complementation, a form of binding reporter, as detected with fluorescence intensity signals by Protein-fragment Complementation technology.Data from the assay component OT_ER_ERaERa_0480 was analyzed into 1 assay endpoint. This assay endpoint, OT_ER_ERaERa_0480, was analyzed in the positive analysis fitting direction relative to DMSO as the negative control and baseline of activity. Using a type of binding reporter, measures of receptor for gain-of-signal activity can be used to understand the binding at the pathway-level as they relate to the gene ESR1. Furthermore, this assay endpoint can be referred to as a primary readout, because the performed assay has only produced 1 assay endpoint. To generalize the intended target to other relatable targets, this assay endpoint is annotated to the nuclear receptor intended target family, where the subfamily is steroidal.
# Protein-fragment complementation assay, or PCA, is a method for the identification and quantification of protein-protein interactions. In the PCA, the proteins of interest ("bait" and "prey") are each covalently linked to fragments of a third protein (e.g. DHFR, which acts as a "reporter"). Interaction between the bait and the prey proteins brings the fragments of the reporter protein in close proximity to allow them to form a functional reporter protein whose activity can be measured. The OT ER alpha / ER alpha assay is a homodimer PCA of the ligand binding domain (amino acids 310-547) of human ER alpha stably expressed in HEK293T cells. […] Fluorescent signal in the basal state of the assay is very low and is primarily punctuate and cytoplasmic. Modulation of this assay is quantified as an increase in mean fluorescence intensity in the nucleus (for agonists) or in the nucleus and cytoplasm (antagonists) relative to vehicle controls, and can be quantified on a high content imaging device or a laser scanning cytometer. The latter instrument is favored for this assay because of the rapid mode of data acquisition, the ability to acquire data from the entire cell population in a well (as opposed to a fraction of the well on the high content devices) and the larger dynamic range typically achieved with this instrument. To assess sensitivity of the ER alpha/ER alpha LBD assay to ligand, cells were treated with the ER agonist 17 beta-estradiol (E2) in 10-point concentration- response format for 8 hours and monitored response on a laser scanning plate cytometer (Acumen eX3; TTP Lab Tech).
# Chain of Estrogen receptor (Homo sapiens) (P03372 whole entry, looked up, the tested form may be a part): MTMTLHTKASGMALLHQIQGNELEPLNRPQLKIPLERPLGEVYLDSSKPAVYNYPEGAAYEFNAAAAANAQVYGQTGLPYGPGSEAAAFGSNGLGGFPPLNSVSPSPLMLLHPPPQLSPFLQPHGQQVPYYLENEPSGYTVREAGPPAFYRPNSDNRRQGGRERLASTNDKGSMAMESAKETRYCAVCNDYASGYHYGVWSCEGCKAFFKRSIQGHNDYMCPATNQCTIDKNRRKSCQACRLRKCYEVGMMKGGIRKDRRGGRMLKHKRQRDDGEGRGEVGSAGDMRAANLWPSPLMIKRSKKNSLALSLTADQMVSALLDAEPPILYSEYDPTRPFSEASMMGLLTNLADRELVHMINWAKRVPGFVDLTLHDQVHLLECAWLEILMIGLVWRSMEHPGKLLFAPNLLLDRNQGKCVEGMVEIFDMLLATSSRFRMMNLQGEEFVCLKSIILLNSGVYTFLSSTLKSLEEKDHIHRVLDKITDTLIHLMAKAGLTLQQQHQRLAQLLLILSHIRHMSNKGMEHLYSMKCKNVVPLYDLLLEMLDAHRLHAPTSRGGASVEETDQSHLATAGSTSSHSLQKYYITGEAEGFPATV
SMILES,outcome,AC50
c1ccc(Cc2ccccc2)cc1,inactive,
CN(C)C(=O)Nc1ccccc1,inactive,
FC(F)(F)c1ccc(Cl)c(Cl)c1,inactive,
CC(C)(C)c1cccc(O)c1,,60.2 µM (active)
C1=COCCC1,inactive,
C=CCCCCCCCCC(=O)OCC,inactive,
COC(=O)c1ccc(C(=O)OC)cc1,inactive,
c1coc(CNc2ncnc3nc[nH]c23)c1,inactive,
CC(C)(C)c1ccc(S)cc1,inactive,
CCCCCCCCCCCCOCCOS(=O)(=O)O,inactive,
C1CCCNCC1,inactive,
CC(O)CNCC(C)O (stereo not given),inactive,
CC(=O)OC/C=C(C)/C=C/C=C(C)/C=C/C1=C(C)CCCC1(C)C,inactive,
Cc1cccc(C)c1,inactive,
CCC(C)C1CCCCC1=O (stereo not given),inactive,
NC(=O)c1cccnc1,inactive,
CCCC1CCC(=O)CC1,inactive,
CCCCOCCOCCO,inactive,
CCCCCCC(C)O (stereo not given),inactive,
COc1cc(OC)c2ccc(=O)oc2c1,inactive,

SMILES,outcome,AC50
c1ccc(OCCOc2ccccc2)cc1,inactive,
CCCCCCCCOC(C)=O,inactive,
CC1COC(=O)O1 (stereo not given),inactive,
CCCO,inactive,
CCCCCCCCCCO[C@@H]1O[C@H](CO)[C@@H](O)[C@H](O)[C@H]1O,inactive,
CCCCCCCCOC(=O)c1ccc(O)cc1,,20.9 µM (active)
CC(=O)C1=C(C)[C@@H]2C[C@@]3(C1)[C@H](C)CC[C@H]3C2(C)C,,21.6 µM (active)
CN1CCc2cccc3c2[C@H]1Cc1ccc(O)c(O)c1-3,inactive,
OCC=Cc1ccccc1,inactive,
CCCCCCCCCCOC(=O)c1ccccc1C(=O)OCCCCCCCC,inactive,
C=C(C)C(N)=O,inactive,
CCCO[Si](OCCC)(OCCC)OCCC,inactive,
CC(=O)C1C(=O)C=C(C)OC1=O (stereo not given),inactive,
CCCCCCCC(=O)N(C)C,inactive,
CN(C)C,inactive,
CCCCC(CC)COCCO (stereo not given),inactive,
OC[C@H]1O[C@@H](O[C@H]2[C@H](O)[C@@H](O)[C@H](O)O[C@@H]2CO)[C@H](O)[C@@H](O)[C@H]1O,inactive,
CCC(C)COC(=O)CC(C)C (stereo not given),inactive,
CCCC(O)C(CC)CO (stereo not given),inactive,
C=CC(C)CCCC(C)(C)O (stereo not given),inactive,
